Laboratory results published in PubChem BioAssay (NCI).
Compounds without any hit were thinned out: in the full panel of roughly 83,000, 20% have a hit.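 Growth was measured after 48 h exposure to one concentration of compound in 96-well plates. Values under 10 count as active.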 Values without a mark were called inactive. Active and inactive are the calls of the source.

Key:
Assay in all cases: NCI-60 one-dose screen, 48 h (100 = growth as untreated, 0 = no growth, -100 = all killed)
Conditions in all cases: 10 µM unless noted
[1] = tested on: HCT-15 colon
[2] = tested on: HT29 colon
[3] = tested on: SNB-75 CNS
[4] = tested on: SNB-19 CNS
[5] = tested on: U251 CNS
[6] = tested on: PC-3 prostate
[7] = tested on: SK-MEL-5 melanoma
[8] = tested on: UACC-62 melanoma
[9] = tested on: LOX IMVI melanoma
[10] = tested on: SK-MEL-28 melanoma

Structure (SMILES) | growth [1] | growth [2] | growth [3] | growth [4] | growth [5] | growth [6] | growth [7] | growth [8] | growth [9] | growth [10]
COc1ccc(-c2cs/c(=N\N=C\c3ccc(O)cc3O)n2/N=C/c2ccc(O)cc2O)cc1 | -53.1% (active) | -29% (active) | 29.7% | 5.62% (active) | -35.8% (active) | -67.3% (active) | -38.6% (active) | -36.3% (active) | -36% (active) | -22.9% (active)
O=C(Nc1nc(-c2ccccc2)cs1)c1cc(-c2ccc(Br)cc2)nc2ccccc12 | 33% | 39.8% | 85.1% | 79.2% | 42% | 28.9% | 54.8% | 50.5% | 42.7% | 68.3%
COc1ccc2[nH]c(=O)c(/C=C/C(=O)/C=C/c3ccc(O)c(OC)c3)cc2c1 | 2.08% (active) | -38.7% (active) | 59.8% | 36.3% | -13% (active) | 9.53% (active) | 9.36% (active) | 10.8% | -36% (active) | 16.8%
O=[N+]([O-])c1cccc(CN(Cc2cccc([N+](=O)[O-])c2O)c2ccccc2)c1O | 69.4% | 56.1% | 86.1% | 92% | 85.4% | 71.1% | 90.5% | 69.6% | 79.6% | 96.7%
C=C(C)[C@@H]1CC[C@]2(C(=O)O)CC[C@]3(C)[C@H](CC[C@@H]4[C@@]5(C)C[C@@H](CC#Cc6ccccc6)C(=O)C(C)(C)[C@@H]5CC[C@]43C)[C@@H]12 | 18.8% | 23.9% | 65.1% | 46.3% | 27.8% | 35.3% | 32% | 42.4% | 45.1% | 45.1%
Cc1cccc(NC(=O)c2sc3nc4c(cc3c2N)CN(Cc2ccccc2)CC4)c1C | 29.6% | 9.33% (active) | 13.5% | 34.3% | 25.4% | 32.2% | 39.7% | 42.8% | 44% | 68.2%
C=C(C)[C@@H]1CC[C@]2(C(=O)N=C=S)CC[C@]3(C)[C@H](CC[C@@H]4[C@@]5(C)CCC(=O)C(C)(C)[C@@H]5CC[C@]43C)[C@@H]12 | 20.3% | 15.5% | 43.6% | 28.1% | 23.9% | 20.8% | 77.7% | 44.5% | 41.4% | 66%
CC(=O)Nc1c(C(=O)Nc2ccccc2)sc2nc3c(cc12)C(OC(C)=O)CCC3 (stereo not given) | 99.7% | 104% | 88.2% | 95.8% | 94.8% | 89% | 82.5% | 59% | 92.2% | 88.9%
COc1ccc(/C(=N\O)c2cc(C)c(OC)c(C)c2)cc1O | 16.3% | -8.4% (active) | 38.4% | 29.8% | 22.1% | 37.6% | -7.18% (active) | 35.3% | 24.2% | 55.4%
COc1ccc(Cc2nc(C#N)c(N3CCN(c4ccc(F)cc4)CC3)o2)cc1 | 76% | 79.8% | 65.2% | 99.1% | 103% | 85.9% | 100% | 76.1% | 96.1% | 97.9%
O=C(CCCCCCCCC(=O)Nc1cccc(C2=NCCN2)c1)Nc1cccc(C2=NCCN2)c1 | 102% | 82.3% | 110% | 102% | 91.7% | 84.9% | 98.2% | 105% | 98.7% | 92.8%
OCCNc1nc(NCCO)nc(Nc2ccc(C3=NN(c4cc(Cl)cc(Cl)c4)C(c4ccc(C(F)(F)F)cc4)C3)cc2)n1 (stereo not given) | 17.5% | 10.5% | -1.68% (active) | 44.4% | 19.3% | 19.2% | 52.7% | 47.1% | -48.5% (active) | 44.8%
COc1cc2c(cc1OC)C(Sc1ccc(Cl)cc1)c1c(nc(N)c(C#N)c1N)O2 (stereo not given) | -66.2% (active) | -61.9% (active) | -17.4% (active) | 22.1% | -62.5% (active) | 5.11% (active) | 12.5% | -23.8% (active) | -88.9% (active) | -3.09% (active)
C#CCOC(=O)[C@]1(C)CCC[C@]2(C)[C@H]3C[C@H]4C(C(C)C)=C[C@]3(CC[C@H]21)[C@@H]1C(=O)CCC(=O)[C@@H]14 | 92.6% | 71.1% | 90.3% | 86% | 87.6% | 49.7% | 85.5% | 63.1% | 78.8% | 95.3%
NC(=O)CN1C(=O)c2ccccc2C1=O | 100% | 102% | 86.4% | 98.4% | 103% | 99.5% | 99.2% | 95.7% | 103% | 106%
COc1ccc2nc(-c3ccc(OC)c(OC)c3)cc(-c3nnc(SCC(=O)Nc4ccc(C(C)=O)cc4)o3)c2c1 | 100% | 105% | 91.6% | 101% | 97.7% | 95% | 94.1% | 102% | 102% | 113%
CSc1nc(-c2ccc(F)cc2)c(C#N)c(N2CCOCC2)n1 | 98.6% | 92.3% | 73.8% | 92.9% | 89.3% | 89.9% | 94.8% | 78.9% | 99.2% | 101%
